This is an account of results in PubChem BioAssay (NCATS).

Assay [1] has as its target Voltage-gated inwardly rectifying potassium channel KCNH2 (Homo sapiens) (UniProt Q12809). Briefly: qHTS Assay for Small Molecule Inhibitors of the Human hERG Channel Activity (AID 588834).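 Further: lower thallium flux fluorescence means stronger hERG block; nearly all actives have a fitted effect of over 50% in size.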 Further: potency means the concentration at half of the fitted maximal effect. Conditions: U2OS BacMam hERG, FluxOR thallium flux fluorescence; series mostly up to 46.1 µM. The procedure, abridged: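 Homogeneous FluxOR thallium flux assay using hERG-expressing U2OS cells (BacMam). Compound treatment about 10 minutes preceded stimulation; reduced fluorescence taken as channel block.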
For orientation: qHTS replaces the single test concentration by a dilution series.

In assay [2] the target is Luciferin 4-monooxygenase (Photinus pyralis) (UniProt P08659). The assay can be described thus: Biochemical firefly luciferase enzyme assay for NPC (AID 624030).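 Further: purified P. pyralis luciferase at 10 nM with luciferin and ATP substrate; nearly all actives have a fitted effect of over 70% in size.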 The settings on record: purified P. pyralis luciferase, luminescence, 5 min; series mostly up to 58.6 µM. The procedure, abridged:
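Counter-screen for direct inhibition of the luciferase enzyme by approved-drug library compounds, run at 10 nM enzyme in 50 mM Tris acetate (final). Luminescence was read within 5 min of enzyme-buffer addition and normalized to PTC124 versus DMSO (0%).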

Structures are written as SMILES. “And” between values parts separate entries of the source, which are not always exact repeats. Identical values can stand only once. Records with an inconclusive call do not appear. Entries that show only a call come without a potency. Some structures have more than one record in an assay (separate samples or runs), and their calls can disagree. The source made the active and inactive calls. The call rests on the fitted dose curve; in most records, active means well fitted inhibition curve with a large enough effect; inconclusive means small, poorly fitted or top-dose-only effect; inactive means flat fitted curve, though single readings scatter. Peptide text beside a SMILES is read from it.

Chain of Luciferin 4-monooxygenase (Photinus pyralis) (P08659 whole entry, looked up): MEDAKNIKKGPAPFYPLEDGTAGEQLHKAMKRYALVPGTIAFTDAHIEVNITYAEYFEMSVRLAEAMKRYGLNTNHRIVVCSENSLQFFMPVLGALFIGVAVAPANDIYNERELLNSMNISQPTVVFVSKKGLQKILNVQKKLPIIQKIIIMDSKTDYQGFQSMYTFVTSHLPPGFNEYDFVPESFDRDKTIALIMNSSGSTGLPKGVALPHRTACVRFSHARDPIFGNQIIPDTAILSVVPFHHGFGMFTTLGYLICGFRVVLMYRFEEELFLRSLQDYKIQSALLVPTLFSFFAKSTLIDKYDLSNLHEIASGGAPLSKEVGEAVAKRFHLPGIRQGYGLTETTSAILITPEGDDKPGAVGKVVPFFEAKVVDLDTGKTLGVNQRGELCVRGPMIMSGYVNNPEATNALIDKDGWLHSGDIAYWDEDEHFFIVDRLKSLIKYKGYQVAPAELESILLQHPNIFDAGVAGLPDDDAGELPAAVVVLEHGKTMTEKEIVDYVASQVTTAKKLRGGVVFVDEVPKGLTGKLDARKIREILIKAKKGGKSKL
Chain of Voltage-gated inwardly rectifying potassium channel KCNH2 (Homo sapiens) (Q12809 whole entry, looked up): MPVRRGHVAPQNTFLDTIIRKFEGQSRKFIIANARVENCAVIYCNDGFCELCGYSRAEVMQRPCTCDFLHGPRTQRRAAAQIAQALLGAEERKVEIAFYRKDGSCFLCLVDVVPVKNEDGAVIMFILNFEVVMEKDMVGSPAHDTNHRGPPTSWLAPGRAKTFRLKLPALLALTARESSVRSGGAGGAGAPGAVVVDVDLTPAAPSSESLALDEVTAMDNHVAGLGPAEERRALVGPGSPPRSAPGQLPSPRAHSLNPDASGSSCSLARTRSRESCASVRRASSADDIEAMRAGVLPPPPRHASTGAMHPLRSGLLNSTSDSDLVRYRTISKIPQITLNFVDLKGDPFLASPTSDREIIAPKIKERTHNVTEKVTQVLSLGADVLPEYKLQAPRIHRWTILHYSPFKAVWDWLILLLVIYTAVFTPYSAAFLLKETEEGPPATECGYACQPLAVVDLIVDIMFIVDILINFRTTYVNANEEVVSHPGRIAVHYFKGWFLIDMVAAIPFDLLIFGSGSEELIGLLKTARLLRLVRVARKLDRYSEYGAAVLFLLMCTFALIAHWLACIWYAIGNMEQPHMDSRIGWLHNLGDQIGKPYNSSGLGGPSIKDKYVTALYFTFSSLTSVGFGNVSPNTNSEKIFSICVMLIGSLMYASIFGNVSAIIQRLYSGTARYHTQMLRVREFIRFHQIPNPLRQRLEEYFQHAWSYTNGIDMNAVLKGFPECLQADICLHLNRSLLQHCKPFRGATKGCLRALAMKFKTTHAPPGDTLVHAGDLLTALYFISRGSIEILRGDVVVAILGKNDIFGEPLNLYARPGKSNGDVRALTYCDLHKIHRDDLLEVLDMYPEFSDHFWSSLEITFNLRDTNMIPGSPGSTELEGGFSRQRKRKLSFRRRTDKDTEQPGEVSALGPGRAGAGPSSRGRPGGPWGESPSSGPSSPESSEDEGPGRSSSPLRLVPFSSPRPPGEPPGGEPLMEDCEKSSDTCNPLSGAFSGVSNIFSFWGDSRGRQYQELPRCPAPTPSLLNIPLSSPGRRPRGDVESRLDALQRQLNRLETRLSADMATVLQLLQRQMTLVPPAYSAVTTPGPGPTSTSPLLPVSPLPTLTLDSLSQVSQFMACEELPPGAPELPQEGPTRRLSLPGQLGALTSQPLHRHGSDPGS

Turning to `CCOC(=O)C1=CC2(CC)CCCN3CCc4c(n1c1ccccc41)C32` (centres undefined), in assay [1], the Potency is 0.0891 µM (active). Same read-out and setting: the same measure for `CC1=C(/C=C/C(C)=C/C=C/C(C)=C/C=C/C=C(C)/C=C/C=C(C)/C=C/C2=C(C)C(=O)CCC2(C)C)C(C)(C)CCC1=O`: “inactive”; for `CO[C@H]1C=CO[C@@]2(C)Oc3c(C)c(O)c4c(O)c(c(/C=N/N5CCN(C6CCCC6)CC5)c(O)c4c3C2=O)NC(=O)/C(C)=C\C=C[C@H](C)[C@H](O)[C@@H](C)[C@@H](O)[C@@H](C)[C@H](OC(C)=O)[C@@H]1C`: “inactive”; for `CO[C@H]1C[C@H](O[C@H]2[C@H](C)[C@@H](O[C@@H]3O[C@H](C)C[C@H](N(C)C)[C@H]3OC(C)=O)[C@@H](C)C[C@]3(CO3)C(=O)[C@H](C)[C@@H](OC(C)=O)[C@@H](C)[C@@H](C)OC(=O)[C@@H]2C)O[C@@H](C)[C@@H]1OC(C)=O`: “inactive”.

On to `CC(C(=O)O)c1ccc(N2Cc3ccccc3C2=O)cc1` (centres undefined), for which the Potency entry in assay [1] was “inactive”. On the same count and under the same terms, for `CC(=O)N[C@@H](CC(=O)O)C(=O)N[C@@H](CCC(=O)O)C(=O)O` (Ac-Asp-Glu-OH) the value was “inactive”.

`CC(C)C(=O)OCC(=O)[C@@]12O[C@H](C3CCCCC3)O[C@@H]1C[C@H]1[C@@H]3CCC4=CC(=O)C=C[C@]4(C)[C@H]3[C@@H](O)C[C@@]12C`: the Potency in assay [1] was 3.98 µM (active). Same read-out and setting: the same measure for `CC(C)(C)C(=O)OCOC(=O)[C@@H]1N2C(=O)[C@@H](N=CN3CCCCCC3)[C@H]2SC1(C)C`: “inactive”. In the case of `C=C[C@]1(C)C[C@@H](OC(=O)CSC(C)(C)CNC(=O)[C@H](N)C(C)C)[C@]2(C)[C@H](C)CC[C@]3(CCC(=O)[C@H]32)[C@@H](C)[C@@H]1O`, in assay [1], the Potency was 7.08 µM (active). As for `CC[C@H]1OC(=O)C[C@@H](O)[C@H](C)[C@@H](O[C@@H]2O[C@H](C)[C@@H](O)[C@H](N(C)C)[C@H]2O)[C@@H](CCN2C[C@H](C)C[C@H](C)C2)C[C@@H](C)C(=O)/C=C/C(C)=C/[C@@H]1CO[C@@H]1O[C@H](C)[C@@H](O)[C@@H](OC)[C@H]1OC`, the Potency entry in assay [1] was “inactive”.

With `CCC(=O)O[C@@H]1CC(=O)O[C@H](C)C/C=C/C=C/[C@H](O)[C@H](C)C[C@H](CC=O)[C@H](O[C@@H]2O[C@H](C)[C@@H](O[C@H]3C[C@@](C)(O)[C@@H](OC(=O)CC)[C@H](C)O3)[C@H](N(C)C)[C@H]2O)[C@H]1OC`, the Potency result in assay [1] is “inactive”.

Take `O=C(O)C[C@H](O)C[C@H](O)/C=C/c1c(C2CC2)nc2ccccc2c1-c1ccc(F)cc1`: the Potency entry in assay [1] is “inactive”. Same read-out and setting: for `COC(=O)CCC(=O)CN` the value was “inactive”; for `CNc1cc(OC)c(C(=O)N[C@H]2CCN(Cc3ccccc3)[C@H]2C)cc1Cl`, 12.6 µM (active). For `CC1(C)S[C@@H]2[C@H](NC(=O)Cc3ccccc3)C(=O)N2[C@H]1C(=O)O`, the Potency entry in assay [1] was “inactive”.

On to `C=C1C(=CC=C2CCC[C@@]3(C)[C@@H]2CC[C@H]3[C@H](C)CCCC(C)C)C[C@@H](O)C[C@@H]1O`, for which the Potency result in assay [1] was “inactive”. Still for that read-out and setting: for `CC[N+](C)(C)Cc1ccccc1Br` the value was “inactive”; for `CO[C@H]1C=CO[C@@]2(C)Oc3c(C)c(O)c4c(O)c(c5c(nc6cc(C)ccn65)c4c3C2=O)NC(=O)/C(C)=C\C=C[C@H](C)[C@H](O)[C@@H](C)[C@@H](O)[C@@H](C)[C@H](OC(C)=O)[C@@H]1C`, “inactive”. With `CCOC(=O)O[C@]1(C(=O)COC(=O)CC)CC[C@H]2[C@@H]3CCC4=CC(=O)C=C[C@]4(C)[C@H]3[C@@H](O)C[C@@]21C`, the Potency result in assay [1] is “inactive”. Still for that read-out and setting: the same measure for `CCC(=O)O[C@]1(C(=O)CCl)[C@@H](C)C[C@H]2[C@@H]3C[C@H](F)C4=CC(=O)C=C[C@]4(C)[C@@]3(F)[C@@H](O)C[C@@]21C`: “inactive”. For `CCCC(=O)Nc1ncnc2c1ncn2C1OC2COP(=O)(O)OC2C1OC(=O)CCC` (centres undefined), in assay [1], the Potency entry is “inactive”. The same measure, in the same setting: for `CCc1ccc2c(c1)N(CC(C)CN(C)C)c1ccccc1S2` (centres undefined) the value was 7.94 µM (active); for `COc1cc([C@@H]2c3cc4c(cc3[C@@H](O[C@@H]3O[C@@H]5CO[C@@H](C)O[C@H]5[C@H](O)[C@H]3O)[C@H]3COC(=O)[C@H]23)OCO4)cc(OC)c1O`, “inactive”. Same read-out and setting: for `COC(=O)C1=C(C#N)NC(C)=C(C(=O)OC(C)C)C1c1cccc([N+](=O)[O-])c1` (centres undefined) the value was “inactive”; for `O=S(=O)(O)c1cc(O)c2c(N=Nc3ccc(Nc4ccccc4)c4c(S(=O)(=O)O)cccc34)cc(S(=O)(=O)O)cc2c1`, “inactive”; for `CO/N=C(\C(=O)N[C@@H]1C(=O)N2C(C(=O)O)=C(CSc3cnns3)CS[C@H]12)c1csc(N)n1`, “inactive”.

On to `CCOc1ccc(N=Nc2ccc(N)cc2N)cc1`, for which the Potency result in assay [1] is “inactive”. For the molecule `Nc1c(N=Nc2ccc(-c3ccc(N=Nc4cc(S(=O)(=O)O)c5ccccc5c4N)cc3)cc2)cc(S(=O)(=O)O)c2ccccc12`, in assay [1], the Potency entry is “inactive”.

In the case of `CCCCC(=O)N(Cc1ccc(-c2ccccc2-c2nn[nH]n2)cc1)[C@@H](C(=O)O)C(C)C`, the Potency result in assay [1] is “inactive”. On the same count and under the same terms, the same measure for `O=C(O)c1cc(=O)c2c3nc4ccccc4oc-3cc(=O)c2[nH]1`: “inactive”; for `CCCCC(=O)O[C@]1(C(=O)CO)[C@H](C)C[C@H]2[C@@H]3CCC4=CC(=O)C=C[C@]4(C)[C@@]3(F)[C@@H](O)C[C@@]21C`: “inactive”; for `CC(NNC(=O)c1ccccc1)c1ccccc1` (centres undefined): “inactive”. On the same count and under the same terms, for `COc1ccc(C[C@H](N)C(=O)N[C@H]2[C@@H](O)[C@H](n3cnc4c(N(C)C)ncnc43)O[C@@H]2CO)cc1` the value was “inactive”; for `CCC(=O)OCC(=O)[C@@]1(OC(=O)CC)[C@H](C)C[C@H]2[C@H]3[C@H]([C@@H](O)C[C@@]21C)[C@@]1(C)C=CC(=O)C=C1C[C@H]3Cl`, “inactive”.

For the molecule `Oc1cc(O)c2c(c1)OC(c1ccc(O)c(O)c1)C(O)C2` (centres undefined), the Potency entry in assay [2] was “inactive”. Regarding `CN1C(=O)CN2CCc3ccccc3C2c2cc(Cl)ccc21` (centres undefined), in assay [2], the Potency result was “inactive”. `CN1Cc2c(N)cccc2C(c2ccccc2)C1` (centres undefined): the Potency entry in assay [1] was “inactive and 12.6 µM (active)”. Further, the Potency result in assay [2] was “inactive”. `CO[C@H]1C[C@@H]2CC[C@@H](C)[C@@](O)(O2)C(=O)C(=O)N2CCCC[C@H]2C(=O)O[C@H]([C@H](C)C[C@@H]2CC[C@@H](OCCO)[C@H](OC)C2)CC(=O)[C@H](C)/C=C(\C)[C@@H](O)[C@@H](OC)C(=O)[C@H](C)C[C@H](C)/C=C/C=C/C=C/1C`: the Potency result in assay [1] and in assay [2] was “inactive” each time.

`CCCCCCCCCCCCCC[n+]1ccc(C)cc1`: the Potency entry in assay [2] was “inactive”. Still for that read-out and setting: the same measure for `OC[C@H]1O[C@@H](n2cnc3c2NC=NC[C@H]3O)C[C@@H]1O`: “inactive”. Consider `CC(=O)Oc1c(C)cc(OCC(O)CNC(C)C)c(C)c1C` (centres undefined), for which the Potency entry in assay [1] and in assay [2] was “inactive” throughout. In the case of `CCNC(=O)[C@@H]1CCCN1C(=O)[C@H](CCCN=C(N)N)NC(=O)[C@H](CC(C)C)NC(=O)[C@@H](Cc1c[nH]c2ccccc12)NC(=O)[C@H](Cc1ccc(O)cc1)NC(=O)[C@H](CO)NC(=O)[C@H](Cc1c[nH]c2ccccc12)NC(=O)[C@H](Cc1cnc[nH]1)NC(=O)[C@@H]1CCC(=O)N1`, the Potency in assay [1] is 2.51 µM (active). Moreover, the Potency result in assay [2] was “inactive”. As for `C[C@]12C=CC(=O)N[C@@H]1CC[C@@H]1[C@@H]2CC[C@]2(C)[C@@H](C(=O)Nc3cc(C(F)(F)F)ccc3C(F)(F)F)CC[C@@H]12`, the Potency in assay [1] was 2.51 µM (active). As for `CC(C)N=c1cc2n(-c3ccc(Cl)cc3)c3ccccc3nc-2cc1Nc1ccc(Cl)cc1`, in assay [1], the Potency is 7.08 µM (active). Further, the Potency entry in assay [2] is “inactive”.

`Cc1cc(C(=O)NNCc2ccccc2)no1`: the Potency result in assay [1] and in assay [2] was “inactive” each time. Turning to `Cc1ccccc1OCC(O)CNCCOc1ccc(C(N)=O)cc1` (centres undefined), the Potency entry in assay [2] was “inactive”. As for `CCCCCCOc1ccc(C(=N)N(CCCC)CCCC)c2ccccc12`, in assay [1], the Potency was 2.24 µM (active). For the same molecule, the Potency result in assay [2] was “inactive”.
